From PubChem BioAssay
miR-122 sensor: blocks miR-122 activity in Huh7 sensor cells. Huh7 miR-122 Renilla luciferase sensor, 48 h; neutral wells = 0, positive control = 100. activation (reporter increase), % at 12.5 µM. 0.3% of 340,000 active;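 active means mean replicate activation score at least 90 and every replicate individually at or above 90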;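 further: higher luciferase means less miR-122 activity so hits act as miR-122 inhibitors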
PglD inh: PglD (C. jejuni) enzyme inhibition; purified PglD enzyme, DTNB colorimetric CoA detection; inhibition, % at 12.5 µM; 0.098% of 360,000 active; AID 602405; in the data active means inhibition above about 16%, passing the limit was not always enough
NSD2 HMT inh: NSD2 (human) methyltransferase inhibition; O96028; NSD2 peptide methylation, AlphaScreen, 120 min; 0.54% of 310,000 active; inhibition, % at 12.5 µM; in the data active means inhibition above about 50%
Target sequence (O96028 whole entry, looked up): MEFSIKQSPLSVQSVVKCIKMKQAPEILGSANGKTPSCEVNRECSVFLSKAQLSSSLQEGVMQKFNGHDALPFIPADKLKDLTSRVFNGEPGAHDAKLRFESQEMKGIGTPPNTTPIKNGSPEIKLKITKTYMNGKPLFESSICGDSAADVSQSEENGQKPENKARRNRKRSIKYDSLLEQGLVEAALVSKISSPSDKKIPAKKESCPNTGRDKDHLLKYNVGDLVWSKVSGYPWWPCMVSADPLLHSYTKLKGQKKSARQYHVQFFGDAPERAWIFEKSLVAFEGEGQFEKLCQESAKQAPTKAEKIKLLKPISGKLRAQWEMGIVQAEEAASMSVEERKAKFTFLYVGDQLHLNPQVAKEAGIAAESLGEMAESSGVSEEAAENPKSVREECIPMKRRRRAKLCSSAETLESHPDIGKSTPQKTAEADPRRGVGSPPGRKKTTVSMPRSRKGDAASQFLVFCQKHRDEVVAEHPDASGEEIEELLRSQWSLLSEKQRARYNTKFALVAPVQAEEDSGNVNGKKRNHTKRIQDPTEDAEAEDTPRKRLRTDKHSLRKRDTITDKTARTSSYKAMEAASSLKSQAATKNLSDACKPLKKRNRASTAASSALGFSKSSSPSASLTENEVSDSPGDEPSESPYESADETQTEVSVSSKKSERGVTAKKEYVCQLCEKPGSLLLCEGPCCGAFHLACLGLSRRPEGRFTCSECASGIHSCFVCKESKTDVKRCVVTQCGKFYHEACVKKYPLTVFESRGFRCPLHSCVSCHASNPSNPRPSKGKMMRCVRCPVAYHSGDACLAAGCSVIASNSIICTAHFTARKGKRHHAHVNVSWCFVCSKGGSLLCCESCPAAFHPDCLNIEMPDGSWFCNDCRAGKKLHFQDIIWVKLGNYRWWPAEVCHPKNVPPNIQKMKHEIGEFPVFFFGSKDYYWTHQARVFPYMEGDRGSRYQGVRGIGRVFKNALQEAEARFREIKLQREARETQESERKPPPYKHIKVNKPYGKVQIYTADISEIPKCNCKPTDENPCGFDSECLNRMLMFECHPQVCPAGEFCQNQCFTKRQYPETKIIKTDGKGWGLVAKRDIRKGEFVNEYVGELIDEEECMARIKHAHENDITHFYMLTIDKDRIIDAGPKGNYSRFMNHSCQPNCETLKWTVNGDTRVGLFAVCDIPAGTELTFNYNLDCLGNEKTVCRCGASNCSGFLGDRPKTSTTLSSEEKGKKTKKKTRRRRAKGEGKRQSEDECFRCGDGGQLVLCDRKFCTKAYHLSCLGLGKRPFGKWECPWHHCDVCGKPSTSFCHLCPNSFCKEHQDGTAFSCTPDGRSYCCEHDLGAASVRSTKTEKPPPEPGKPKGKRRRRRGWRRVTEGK
Statin myotox sup: protects C2C12 myotubes from simvastatin toxicity. AID 602340. ATP luminescence, 48 h; scaled: DMSO 0, geranylgeraniol control 100. rescue of ATP level, % at 7.49 µM. 0.78% of 330,000 active;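 active means mean ATP rescue above about 67%, or every replicate alone reaching that limit, limit read from the data, passing the limit was not always enough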;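 further: myotubes were challenged with 10 µM simvastatin during compound exposure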
Alpha artifact: interferes with AlphaScreen signal, flagging NSD2 false positives | 9.4% of 1,500 active | AC35, µM (top dose mostly 10 µM), for the others: at the highest dose activity change, negative = signal loss | AlphaScreen artifact counterscreen, preloaded methylated H4 peptide | shares compounds with NSD2 HMT inh | AID 1053174; call rule not given here
Active calls of the source: *; / = no result given; + = active, no number; [ ] = remark or other dose. Only some compounds are listed: those with a hit (about 1.2% of all), similar ones and a draw of the others.

SMILES | miR-122 sensor | PglD inh | NSD2 HMT inh | Statin myotox sup | Alpha artifact
COc1cc(SC)ccc1C(=O)Nc1ccncc1 | / | / | -0.2 | / | /
COc1ccc(NS(=O)(=O)c2ccc3c(c2)N(C(C)=O)CCO3)c(OC)c1 | 11.4 | 0.4 | -0.3 | 4.1 | /
CCOn1c(=O)c[n+]([O-])c2ccccc21 | 1.6 | 0.9 | 8.5 | 0.7 | /
Cc1noc(C)c1S(=O)(=O)Nc1ccc2c(c1)C(=O)N([C@@H](C)CO)C[C@H](C)[C@@H](CN(C)C(=O)Nc1ccc(F)cc1)O2 | 4.5[16.7 µM] | / | / | -18.8 | /
CCN(CC)Cc1c(O)c(Cl)cc2c(C)cc(=O)oc12 | -2.9 | / | 112.2* | / | -5.2%
CCc1nnc(NC(=O)c2ccc(COc3ccccc3)o2)s1 | -3.3 | -4.7 | 95.7* | -3.4 | 0.6%
COc1ccccc1N1CCN(S(=O)(=O)CCNC(=O)c2ccc(Br)o2)CC1 | -9.8 | 0.3 | 75.6* | 6.3 | -0.7%
Nc1ccc(N(CCO)CCO)cc1 | / | / | 117.1* | / | -3.6%
Cn1c(CCNC(=O)c2cccs2)nnc1SCC(=O)Nc1nc(-c2ccccc2)cs1 | -5.8 | -0.7 | 5.8 | -25.5 | /
N#CCC(=O)c1sccc1-n1cccc1 | / | 3.3 | 91.9* | / | -4.6%
CCN(C(=S)Nc1ccc(C(C)=O)cc1)C1CCCCC1 | / | / | 53.4* | / | -2.9%
O=C1C=C(N2CCOCC2)c2ccccc2C1=O | / | 1.5 | + | -73.5 | -1.9%
CC1=NN(c2ccc(C(=O)O)c(N)c2)C(=O)C1 | / | / | 130.1* | / | -6.1%
O=C(NCc1ccccc1)c1cccc(COc2cccc(Cl)c2)c1 | -19.2 | 4.8 | 27.3 | / | /
C[C@@H]1CN([C@H](C)CO)C(=O)c2cc(NC(=O)CCC(F)(F)F)ccc2O[C@@H]1CN(C)S(=O)(=O)c1cccs1 | -4.3[16.7 µM] | -1.1 | / | 13.1 | /
O=c1[nH]nc(Cc2ccc(Cl)cc2)c2ccccc12 | -11.4 | 0.4 | 0.6 | 19.7 | /
Cc1cccc(C)c1NC(=O)c1c[nH]c2ccccc12 | -2.6 | -0.2 | 143.0* | 3.7 | 2.9%
O=C(c1ccc(N2CCOCC2)c([N+](=O)[O-])c1)N1CCN(Cc2ccccc2)CC1 | -3.9 | 4.4 | 119.7* | -24.3 | -3.4%
O=C(CCCn1cnc([N+](=O)[O-])n1)Nc1cccc(Cl)c1Cl | / | / | -1.7 | / | /
CCCN1C[C@H](C)[C@H](OC)CN(C)C(=O)c2ccc(NC(=O)c3cnccn3)cc2OC[C@H]1C | / | 5.1 | / | 7.0 | /
CC1=CS(=O)(=O)CC1Sc1nc(C)n[nH]1 (configuration not stated) | / | / | -7.0 | / | /
CC(=O)NC1=NN(C(C)=O)C(C)(c2cccc([N+](=O)[O-])c2)S1 (configuration not stated) | / | / | 98.9* | / | 1.8%
CO[C@@H]1CN(C)C(=O)c2ccc(NC(=O)Nc3ccccc3)cc2OC[C@@H](C)N(C(=O)Nc2c(C)noc2C)C[C@H]1C | -4.6[16.7 µM] | 3.0 | / | 1.8 | /
C[C@H]1CN([C@@H](C)CO)C(=O)Cc2cc(NC(=O)Nc3cccc4ccccc34)ccc2O[C@H]1CN(C)C(=O)NC1CCCCC1 | 15.9[16.7 µM] | -4.3 | / | 22.0 | /
CN(C)c1ccc2c(c1)[C@@H]1C[C@@H](CC(=O)NCc3ccc(Cl)cc3)O[C@H](CO)[C@@H]1O2 | -5.5[16.7 µM] | -3.4 | / | 6.3 | /
SMILES | miR-122 sensor | PglD inh | NSD2 HMT inh | Statin myotox sup | Alpha artifact
Cc1ccc(NC(=O)c2cc([N+](=O)[O-])ccc2NCc2cccnc2)cc1Cl | 8.2 | 2.4 | 127.3* | / | -6.6%
CCn1c(C)cc(=S)c2ccccc21 | 1.1 | -4.2 | 104.4* | 7.2 | -18.4%
CC(=O)N1CCN(c2ccc(NC(=O)c3ccco3)cc2Cl)CC1 | -3.7 | 1.5 | -0.5 | -8.4 | /
CC1=CS(=O)(=O)CC1Sc1ncn[nH]1 (configuration not stated) | -4.5 | -1.6 | 143.5* | / | -5.2%
CSc1nc2ccc(S(=O)(=O)N3CCCCC3)cc2s1 | -9.8 | -4.5 | 0.1 | 1.0 | /
CCNC(=O)[C@H]1[C@H](CO)[C@H]2Cn3c(ccc(-c4ccccc4F)c3=O)[C@H]2N1CC | 3.2[16.7 µM] | -3.9 | / | 4.9 | /
O=C1C=C(Nc2ccccc2C(=O)O)c2ccccc2C1=O | 13.2 | 0.9 | / | 13.9 | /
COCCNc1nc(-c2ccccc2)nc2ccccc12 | / | / | 50.8* | / | -3.2%
CCc1nnc(NC(=O)c2ccc3ccccc3n2)s1 | -12.2 | -3.7 | 78.3* | -3.4 | -0.7%
CC(C)=CCC/C(C)=C/CC/C(C)=C/CC/C(C)=C/CC1=C(C)C(=O)c2ccccc2C1=O | 1.1 | -4.8 | / | 0.4 | /
O=C1C(=O)N(CCS(=O)(=O)c2ccccc2)c2ccc(F)cc21 | -1.9 | / | 100.1* | 10.4 | 2.4%
Nc1c(C(=O)NCc2ccc(F)cc2)c2nc3ccccc3nc2n1CCCN1CCOCC1 | -7.1 | -0.1 | 81.7* | -3.8 | 20.9%
COCCCNS(=O)(=O)c1ccc(OC)c(Cl)c1Cl | 16.2 | -0.4 | / | 0.6 | /
CCS(=O)(=O)NCC[C@@H]1CC[C@@H](NS(=O)(=O)c2cccc(F)c2)[C@H](CO)O1 | / | 2.0 | / | -7.2 | /
CN(C)C(=O)C[C@H]1C[C@H]2c3cc(NC(=O)C4CCC4)ccc3O[C@H]2[C@H](CO)O1 | -0.2[16.7 µM] | -2.0 | / | 3.0 | /
Cc1ccc2cccc(OCc3ccc(Br)cc3)c2n1 | 4.2 | 2.7 | 50.8* | 0.4 | -5.6%
O=C(OCC(=O)N1CCOCC1)c1ccc(Br)cc1 | -0.2 | -1.4 | 63.9* | -11.0 | -1.4%
Fc1ccc(CNc2nc(-c3cccnc3)nc3ccccc23)cc1 | -3.9 | -1.7 | 118.4* | -267.9 | 1.1%
CCN(CC)CCCNc1cc(C)c(C#N)c2nc3ccccc3n12 | -2.4 | -5.6 | 121.8* | 8.0 | -4.6%
CCN1CCN(CCCNC(=O)c2ccc3c(c2)NC(=O)/C(=C\c2cccc(C)c2)S3)CC1 | 2.9 | 0.9 | 50.9* | -2.0 | -4.9%
COc1cccc(NS(=O)(=O)c2ccc3c(c2)CCN3C(C)=O)c1 | / | -2.2 | -0.8 | -1.7 | /
N#CCOC(=O)c1sccc1-n1cccc1 | 4.7 | 5.6 | 2.7 | -4.3 | /
COCC(=O)N(C)C[C@H]1Oc2cc(C3=CCCCC3)ccc2S(=O)(=O)N([C@@H](C)CO)C[C@@H]1C | -10.9[16.7 µM] | -2.6 | / | -4.3 | /
CCOC(=O)c1sc2nc(C3CC3)cc(-c3ccc(F)cc3)c2c1N | -6.0 | -2.9 | -2.1 | 12.8 | /
COc1ccc(/C=C2\N=C(C(C)(C)C)OC2=O)c(OC)c1 | -1.0 | 2.3 | 91.0* | 3.5 | -0.8%
Cc1cc(-c2n[nH]c(=S)n2N=Cc2cccc(OCc3ccccc3)c2)n[nH]1 | / | / | 62.6* | / | -8.9%
Nc1ncc(-c2ccccc2)n1CC1CCCO1 (configuration not stated) | -4.6 | -1.5 | 123.3* | 2.3 | -5.9%
COc1ccc(OC)c(CNS(=O)(=O)c2cc(-c3cc(C)no3)ccc2OC)c1 | 13.4 | 7.2 | 1.0 | 3.9 | /
Fc1ccc(C2CCNCC2COc2ccc3c(c2)OCO3)cc1 (configuration not stated) | / | -1.5 | 63.6* | -23.5 | -20.2%
